Source: PubChem (National Center for Advancing Translational Sciences (NCATS))
Only some compounds are listed: those with a hit (about 5.7% of all), similar ones and a draw of the others.
ATXN viability: cell viability loss in ATXN counter-screen; S2 cells (HEK-293 line with an ATXN2-luciferase reporter) viability, CellTiter-Fluor protease fluorescence, 24 h; Potency, µM (top dose mostly 56.7 µM), actives largely listed as cytotoxic; 0.49% of 400,000 active; also: potency is read from the fitted curve at half-maximal effect; nearly all actives have a fitted effect of over 40% in size
TGFb inhibitor: TGF-b pathway inhibition | HepG2 CAGA-GFP TGF-b/SMAD3 reporter, GFP fluorescence, 18 h; TGF-beta stimulated, 500 pg/mL final | Potency, µM (titrated, usually from 46.1 µM), without a hit: at the top dose activity, negative = inhibition, actives largely listed as inhibitors | 1.2% of 410,000 active | AID 588855; also: potency is read from the fitted curve at half-maximal effect; % is scaled to controls: 0 for no effect and ±100 for the full control effect; nearly all actives have a fitted effect of over 65% in size
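Per well, imaged GFP fluorescence of HEPG2 CAGA-GFP cells gives the signal; cells get compound, then TGF-beta (500 pg/mL final), 18 h at 37 degrees C; %Activity versus -TGF-beta and +DMSO controls.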
IL1B secr inh: inflammasome signaling inhibition, IL-1 beta readout. THP-1 LPS/ATP IL-1B secretion, AlphaLISA, 16 h; active compounds read low. activity change, % at 57.5 µM. 4.7% of 360,000 active; in the data active = activity change below about -50%; inconclusive = mostly about -30% to -49%; also: % is scaled to controls: 0 for no effect and ±100 for the full control effect
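Secreted IL-1B measured by AlphaLISA bead assay after 16 h compound exposure of THP-1 cells; compounds (final up to 57.5 uM) added 1 h before LPS (250 ng/mL) and ATP (1.25 mM) stimulation; lower signal means less secretion.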
HepG2 viability: counter-screen for TGF-b inhibitors: cytotoxicity in HepG2 cells | HepG2 CAGA-GFP viability, ATP luminescence, 18 h | AID 588856 | 0.76% of 410,000 active | Potency, µM (highest dose often 46.1 µM), for inactives: at the highest dose activity change, negative = cytotoxicity, most hits filed as cytotoxic; also: potency is read from the fitted curve at half-maximal effect
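CellTiter-Glo luminescence gave cytotoxicity after 18 hours at 37 degrees C. The cells were HepG2 CAGA-GFP in 1% FBS DMEM, stimulated with 500 pg/mL TGF-beta after compound addition. %Activity was normalised to no-cell wells (complete cell-killing) and DMSO (no toxicity), and curves were fitted and classified.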
ATXN2 expr inh: ATXN2 expression inhibition | Potency, µM (top dose mostly 57 µM), for the others: at the highest dose activity change, negative = inhibition, usual class: inhibitors | 0.72% of 360,000 active | HEK-293 ATXN2-luciferase reporter, luminescence, 24 h; also: potency is read from the fitted curve at half-maximal effect; % is scaled to controls: 0 for no effect and ±100 for the full control effect; nearly all actives have a fitted effect of over 55% in size
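qHTS (up to 57 uM final) was run with 24 h compound exposure of reporter cells at 37 °C. Each well was multiplexed: SteadyGlo luminescence measured ATXN2-luciferase expression after a fluorogenic Gly-Phe-AFC viability readout (25 uM final).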
* = called active by the depositor; i = inactive; ? = inconclusive; . = not tested or not shown. Unless noted, calls follow the shape of the dose curve; as a rule, active = well fitted curve in the direction sought with a large enough effect; inconclusive = small, poorly fitted or top-dose-only effect, or another doubt; inactive = no such curve, though single readings can be large; an effect the other way counts as inactive or inconclusive.

SMILES	ATXN viability	TGFb inhibitor	IL1B secr inh	HepG2 viability	ATXN2 expr inh
O=S(=O)(c1ccc2c(c1)OCCO2)N1CCC(c2nc3ccc(Cl)cc3[nH]2)CC1	?	?	-72*	-50%	16µM*
COc1ccc(-c2cn3cccnc3n2)cc1NC(=O)c1ccc(Br)o1	i	-18%	-54*	1%	9%
CCOC(=O)c1c(C)n(C)c2ccc(OCCN(C)C)cc12	i	-15%	?	-30%	-6%
COC(=O)[C@@H]1[C@@H](C#N)C2(c3ccccc3-c3ccccc32)N(c2ccc(Cl)cc2)N1C#N	28µM*	?	?	-68%	10µM*
N=c1c2c(n(Cc3ccc(Cl)cc3)c3c1CCC3)CCC2	i	?	-67*	-14%	?
O=C(Nc1ccc(N2CCOCC2)c(Cl)c1)c1cccc(F)c1	i	6%	-54*	-50%	91%
Cc1ccc2nc(-c3ccc(O)c(O)c3)cn2c1	i	-10%	-7	-16%	?
N#CC1=C(N)Oc2n[nH]c(-c3cccs3)c2C1c1ccccc1C(=O)O (centres undefined)	i	7%	2	2%	-31%
CC(=O)c1cccc(NC(=O)C2CCCN(c3nnc(-n4cccc4)s3)C2)c1 (centres undefined)	i	-19%	.	-9%	7%
Cc1c(Cl)cccc1NC(=O)CN1CCC(C(O)(c2ccccc2)c2ccccc2)CC1	i	-21%	-54*	-13%	?
COc1cc(/C=N/Nc2nncn2N)ccc1OCc1c(C)no[n+]1[O-]	i	7.1µM*	23	10µM*	.
CC(C)C[C@H]1CN([C@@H](CC(C)C)CN2CCC[C@H]2CN2C(=O)C(=O)NC[C@@H]2Cc2ccccc2)C(=O)C(=O)N1CCc1ccccc1	i	.	8	.	-1%
C=CCn1c(=O)/c(=C/c2ccc(Cl)cc2)s/c1=C(/C#N)c1nnc2n1CCCCC2	18µM*	-9%	-72*	-17%	22µM*
CC1CC(=O)c2c(cc3c(-c4c(O)cc(O)c5c(O)c6c(cc45)OC(C)CC6=O)c(O)cc(O)c3c2O)O1 (centres undefined)	i	?	3	-103%	20µM*
COc1cccc(OC)c1OCCCCN1CCC(Cc2ccccc2)CC1	i	-8%	-77*	-12%	-28%
CCN1C(=O)/C(=C/c2cccs2)SC1=Nc1ccc(OC)cc1	?	7%	-3	-12%	-6%
CCCCCC(=O)N/N=C(\C)c1ccccn1	i	-29%	47	-6%	?
CN(C)CCCNC(=O)c1ccc(-c2nc(-c3ccc(Cl)cc3)cs2)cc1	20µM*	?	-97*	16µM*	?
Cc1cccc(-c2nnc(SCCC(=O)O)o2)c1	i	-5%	.	-6%	1.4µM*
CCCCCn1c(NC(=O)c2ccco2)c(S(=O)(=O)c2ccc(C)cc2)c2nc3ccccc3nc21	i	?	-7	-48%	-19%
COc1ccc(CN2CCOc3c(O)cc(-c4cc(C)c5ccc(F)cc5n4)cc3C2)c(O)c1	i	.	.	.	.
O=C(c1ccc([N+](=O)[O-])cc1)N1CCN(c2ccc(Nc3ccccc3)nn2)CC1	.	-16%	.	9%	.
N#Cc1cc2c(nc1SCC(=O)Nc1sc3c(c1C#N)CCC3)CCCC2	i	-10%	-60*	-4%	17%
CC(=O)C1=CCC(c2ccc(C)cc2)N(S(=O)(=O)c2ccc(C)cc2)C1 (centres undefined)	i	?	25	0%	3%
CCCNC(=O)NCCc1ccncc1	i	2%	59	-1%	-30%
SMILES	ATXN viability	TGFb inhibitor	IL1B secr inh	HepG2 viability	ATXN2 expr inh
COc1ccccc1CNc1nc(NCc2ccccc2OC)c2sccc2n1	?	?	-52*	-52%	?
Cc1ccc(Cl)cc1N(C)C(=O)c1noc2c1CCCCC2	.	-25%	.	-6%	.
CSc1ccc(CCNC(=O)CCc2c(C)nc3c(-c4ccccc4)c(C)nn3c2C)cc1	i	?	.	-35%	-15%
CCOC(=O)C1CCCN(S(=O)(=O)c2cc(-c3onc(C)c3C)ccc2OC)C1 (centres undefined)	.	-1%	.	0%	.
CNc1ccc(/C=C/C(=O)c2cccc3ccccc23)cc1[N+](=O)[O-]	?	-23%	-92*	-1%	?
O=C(N/N=C/c1cn(-c2cccs2)nc1-c1ccccc1)c1ccccc1Br	i	-4%	?	-1%	35%
O=C(N/N=C/C(Br)=C/c1ccccc1)c1ccc([N+](=O)[O-])cc1	i	2%	?	-1%	.
CCOc1cc2sc(N3CCC(C(=O)Nc4ccc(C)cc4C)CC3)nc2cc1Br	i	3%	.	7%	30%
Cc1c(C(=O)NCCc2ccccn2)cnn1-c1nccc(-c2cccs2)n1	i	.	.	.	.
O=C(CN1CCOCC1)N/N=C/c1ccco1	i	-10%	-13	0%	-7%
O=C(NCCSCc1ccc(Cl)cc1)c1cccs1	i	34%	-54*	-9%	-7%
CC(=O)NCc1ccc(C(=O)CCl)cc1	i	?	-102*	-31%	30%
C=CC[C@H](CC(=O)N[C@H](CO)Cc1ccccc1)C(=O)N[C@@H](COC(=O)[C@@H](CC=C)CC(=O)OC(C)(C)C)Cc1c[nH]c2ccccc12	.	11µM*	-13	-102%	?
S=C1NC[C@H](c2ccccc2)N1CCCCC1CCCCC1	?	18µM*	21	11µM*	?
CC(C)c1ccc(-n2c(-c3ccccc3)c[n+]3c2CCc2ccccc2-3)cc1	?	?	-114*	-22%	?
C=C1C=C(C)n2ncc(C(=O)NCCCCCC)c2N1	.	-1%	.	-2%	.
COC1=C(C(=O)O)N2C(=O)[C@@H](NC(=O)[C@H](N)C3=CCC=CC3)[C@H]2SC1	i	.	.	.	.
CN(C)CCCN(C(=O)c1ccc(S(=O)(=O)N(C)Cc2ccccc2)cc1)c1nc2cc3c(cc2s1)OCO3	?	?	-51*	-101%	?
CC(C)N(Cc1ccccc1)C(=O)Cn1ncc2c3ccccc3n(Cc3ccccc3)c2c1=O	i	-1%	.	6%	17%
